Source: the supplement of paper PMC11732987, “Enantioselective OTUD7B fragment discovery through chemoproteomics screening and high-throughput optimisation” (Communications Chemistry, 2025)

Tests used:
Assay in all cases: log2 ratio of Biotin-Ahx-Ub-VS probe labelling (fragment/DMSO); higher = less target engagement (more negative = stronger competition), active = hit call of the paper (q ≤ 0.05, log2 ratio ≤ -1)
Settings in all cases: compound concentration: 200 uM; treatment time: 3 h
OTUD6B = molecular target: T1, OTUD6B (UniProt Q8N6M0)
T1 sequence (whole entry): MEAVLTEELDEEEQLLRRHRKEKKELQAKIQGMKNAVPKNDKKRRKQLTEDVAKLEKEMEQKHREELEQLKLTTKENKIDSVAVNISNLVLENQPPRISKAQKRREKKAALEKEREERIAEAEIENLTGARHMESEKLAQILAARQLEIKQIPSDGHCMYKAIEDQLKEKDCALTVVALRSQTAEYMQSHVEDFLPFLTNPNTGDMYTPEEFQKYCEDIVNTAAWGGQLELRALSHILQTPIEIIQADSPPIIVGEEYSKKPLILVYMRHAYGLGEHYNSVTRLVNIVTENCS
Procedure, shortened: (§1)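 Average log2 ratios of fragment over vehicle were obtained by unpaired t-test from global-median-normalised Spectronaut label-free quantities. Proteins with ≥2 unique peptides were included. HEK293T lysate (495 µg per sample) was treated in triplicate with fragment at 200 µM or vehicle for 3 h, then with Biotin-Ahx-Ub-VS at 0.5 µM final for 1 h, and labelled DUBs were NeutrAvidin-enriched and run by diaPASEF LC-MS/MS.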

OTUD7B = molecular target: T2, OTUD7B (UniProt Q6GQQ9)
T2 sequence (whole entry): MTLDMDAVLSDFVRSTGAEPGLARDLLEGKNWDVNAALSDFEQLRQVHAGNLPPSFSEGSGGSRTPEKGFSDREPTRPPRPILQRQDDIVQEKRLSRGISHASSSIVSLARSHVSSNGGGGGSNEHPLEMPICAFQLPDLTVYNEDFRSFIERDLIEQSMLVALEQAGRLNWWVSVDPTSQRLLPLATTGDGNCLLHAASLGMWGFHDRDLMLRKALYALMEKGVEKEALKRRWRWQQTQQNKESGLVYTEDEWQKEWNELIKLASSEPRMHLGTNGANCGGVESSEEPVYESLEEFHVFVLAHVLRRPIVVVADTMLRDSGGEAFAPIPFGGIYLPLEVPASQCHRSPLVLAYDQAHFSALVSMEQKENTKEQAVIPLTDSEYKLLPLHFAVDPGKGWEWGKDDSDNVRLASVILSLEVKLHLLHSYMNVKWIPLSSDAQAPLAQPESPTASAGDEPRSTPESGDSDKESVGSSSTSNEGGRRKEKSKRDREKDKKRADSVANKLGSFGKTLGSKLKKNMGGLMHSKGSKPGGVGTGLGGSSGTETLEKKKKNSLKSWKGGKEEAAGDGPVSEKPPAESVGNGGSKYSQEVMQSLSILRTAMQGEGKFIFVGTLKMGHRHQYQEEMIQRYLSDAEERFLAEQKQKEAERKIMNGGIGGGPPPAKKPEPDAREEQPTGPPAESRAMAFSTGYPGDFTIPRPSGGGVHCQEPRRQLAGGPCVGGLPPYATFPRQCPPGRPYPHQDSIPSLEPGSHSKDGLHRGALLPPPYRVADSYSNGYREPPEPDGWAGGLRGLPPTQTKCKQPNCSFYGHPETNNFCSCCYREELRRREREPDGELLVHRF
Procedure, shortened: as §1

PRPF8 = PRPF8 (UniProt Q6P2Q9)
Procedure, shortened: as §1

PSMD7 = molecular target: T3, PSMD7 (UniProt P51665)
T3 sequence (whole entry): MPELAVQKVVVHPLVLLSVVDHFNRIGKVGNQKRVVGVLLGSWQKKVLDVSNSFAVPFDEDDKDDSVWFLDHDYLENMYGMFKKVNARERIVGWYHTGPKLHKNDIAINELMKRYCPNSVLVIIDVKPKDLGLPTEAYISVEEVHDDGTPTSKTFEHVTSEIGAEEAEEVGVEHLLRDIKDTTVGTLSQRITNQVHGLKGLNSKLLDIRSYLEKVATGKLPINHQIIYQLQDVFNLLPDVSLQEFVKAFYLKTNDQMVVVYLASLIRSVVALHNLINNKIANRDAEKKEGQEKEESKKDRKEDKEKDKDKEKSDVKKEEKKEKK
Procedure, shortened: as §1

UCHL1 = UCHL1 (UniProt P09936)
UCHL1, sequence (P09936 whole entry, looked up): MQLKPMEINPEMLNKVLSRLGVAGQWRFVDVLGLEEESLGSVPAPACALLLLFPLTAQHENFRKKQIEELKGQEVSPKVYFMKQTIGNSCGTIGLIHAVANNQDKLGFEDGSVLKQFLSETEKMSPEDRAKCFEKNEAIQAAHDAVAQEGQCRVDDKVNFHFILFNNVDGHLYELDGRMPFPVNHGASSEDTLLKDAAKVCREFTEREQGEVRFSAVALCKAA
Procedure, shortened: as §1

UCHL3 = molecular target: T4, UCHL3 (UniProt P15374)
T4 sequence (whole entry): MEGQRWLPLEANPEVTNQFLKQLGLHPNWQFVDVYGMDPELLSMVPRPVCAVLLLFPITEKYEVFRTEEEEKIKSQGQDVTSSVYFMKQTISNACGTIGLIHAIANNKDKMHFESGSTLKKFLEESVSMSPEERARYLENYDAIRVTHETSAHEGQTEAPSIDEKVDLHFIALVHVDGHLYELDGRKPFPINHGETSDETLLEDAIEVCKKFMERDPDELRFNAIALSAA
Procedure, shortened: as §1

UCHL5 = molecular target: T5, UCHL5 (UniProt Q9Y5K5)
T5 sequence (whole entry): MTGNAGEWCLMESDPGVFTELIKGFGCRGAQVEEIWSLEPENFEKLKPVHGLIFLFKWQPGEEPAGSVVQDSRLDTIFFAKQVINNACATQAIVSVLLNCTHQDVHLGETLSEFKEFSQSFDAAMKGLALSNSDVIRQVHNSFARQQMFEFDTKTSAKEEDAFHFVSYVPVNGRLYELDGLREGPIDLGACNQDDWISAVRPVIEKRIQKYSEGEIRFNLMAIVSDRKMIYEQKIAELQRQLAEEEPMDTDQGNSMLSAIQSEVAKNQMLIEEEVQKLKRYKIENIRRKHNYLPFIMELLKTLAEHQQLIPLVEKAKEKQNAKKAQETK
Procedure, shortened: as §1

USP10 = USP10 (UniProt Q14694)
USP10, sequence (Q14694 whole entry): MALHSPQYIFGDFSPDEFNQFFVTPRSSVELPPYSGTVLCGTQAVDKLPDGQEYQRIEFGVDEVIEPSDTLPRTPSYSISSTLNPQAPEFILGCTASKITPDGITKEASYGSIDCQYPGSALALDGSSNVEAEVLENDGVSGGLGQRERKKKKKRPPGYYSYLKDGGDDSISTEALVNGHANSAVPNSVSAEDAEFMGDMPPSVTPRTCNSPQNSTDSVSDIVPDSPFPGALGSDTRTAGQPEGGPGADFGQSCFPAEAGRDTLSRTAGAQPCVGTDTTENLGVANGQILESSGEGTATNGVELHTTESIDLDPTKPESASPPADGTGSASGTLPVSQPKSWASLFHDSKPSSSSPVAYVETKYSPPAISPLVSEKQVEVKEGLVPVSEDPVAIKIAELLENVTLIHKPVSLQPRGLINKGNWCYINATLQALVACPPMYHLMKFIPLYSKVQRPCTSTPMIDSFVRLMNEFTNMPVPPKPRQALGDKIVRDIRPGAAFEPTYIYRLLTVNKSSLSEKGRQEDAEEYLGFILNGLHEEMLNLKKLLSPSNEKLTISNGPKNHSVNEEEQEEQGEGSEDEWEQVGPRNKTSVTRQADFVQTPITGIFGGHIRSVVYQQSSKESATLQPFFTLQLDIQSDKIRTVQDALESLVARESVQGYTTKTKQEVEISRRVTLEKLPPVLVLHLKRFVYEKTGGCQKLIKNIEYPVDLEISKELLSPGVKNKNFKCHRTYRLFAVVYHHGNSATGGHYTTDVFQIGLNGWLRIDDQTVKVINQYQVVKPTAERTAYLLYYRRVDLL
Procedure, shortened: as §1

USP15 = molecular target: T6, USP15 (UniProt Q9Y4E8)
T6 sequence (whole entry): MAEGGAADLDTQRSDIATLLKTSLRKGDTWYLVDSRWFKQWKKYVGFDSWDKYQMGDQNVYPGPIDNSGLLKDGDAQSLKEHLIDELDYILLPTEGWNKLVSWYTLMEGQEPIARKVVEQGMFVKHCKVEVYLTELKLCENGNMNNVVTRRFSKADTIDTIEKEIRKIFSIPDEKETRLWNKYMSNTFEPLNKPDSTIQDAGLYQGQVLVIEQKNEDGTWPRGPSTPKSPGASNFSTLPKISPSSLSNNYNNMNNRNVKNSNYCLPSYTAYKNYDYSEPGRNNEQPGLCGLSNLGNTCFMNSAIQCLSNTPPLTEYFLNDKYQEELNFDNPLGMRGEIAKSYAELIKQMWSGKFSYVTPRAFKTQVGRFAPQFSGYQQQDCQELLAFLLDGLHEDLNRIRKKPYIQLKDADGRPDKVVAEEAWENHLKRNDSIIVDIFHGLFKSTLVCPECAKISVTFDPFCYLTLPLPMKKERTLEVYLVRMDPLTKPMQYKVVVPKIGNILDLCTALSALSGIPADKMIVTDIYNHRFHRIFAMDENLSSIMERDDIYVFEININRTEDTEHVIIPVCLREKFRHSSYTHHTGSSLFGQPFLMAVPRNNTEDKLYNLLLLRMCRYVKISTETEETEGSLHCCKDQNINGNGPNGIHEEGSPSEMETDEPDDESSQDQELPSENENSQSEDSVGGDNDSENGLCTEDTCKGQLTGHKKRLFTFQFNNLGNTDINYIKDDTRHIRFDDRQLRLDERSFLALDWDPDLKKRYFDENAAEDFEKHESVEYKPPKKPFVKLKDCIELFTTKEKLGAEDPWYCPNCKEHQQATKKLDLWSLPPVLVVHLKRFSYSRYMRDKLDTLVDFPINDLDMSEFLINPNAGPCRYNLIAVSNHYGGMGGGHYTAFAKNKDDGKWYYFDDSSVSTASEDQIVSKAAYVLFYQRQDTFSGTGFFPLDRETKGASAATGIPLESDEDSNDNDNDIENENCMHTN
Procedure, shortened: as §1

USP16 = USP16 (UniProt Q9Y5T5)
USP16, sequence (Q9Y5T5 whole entry, looked up): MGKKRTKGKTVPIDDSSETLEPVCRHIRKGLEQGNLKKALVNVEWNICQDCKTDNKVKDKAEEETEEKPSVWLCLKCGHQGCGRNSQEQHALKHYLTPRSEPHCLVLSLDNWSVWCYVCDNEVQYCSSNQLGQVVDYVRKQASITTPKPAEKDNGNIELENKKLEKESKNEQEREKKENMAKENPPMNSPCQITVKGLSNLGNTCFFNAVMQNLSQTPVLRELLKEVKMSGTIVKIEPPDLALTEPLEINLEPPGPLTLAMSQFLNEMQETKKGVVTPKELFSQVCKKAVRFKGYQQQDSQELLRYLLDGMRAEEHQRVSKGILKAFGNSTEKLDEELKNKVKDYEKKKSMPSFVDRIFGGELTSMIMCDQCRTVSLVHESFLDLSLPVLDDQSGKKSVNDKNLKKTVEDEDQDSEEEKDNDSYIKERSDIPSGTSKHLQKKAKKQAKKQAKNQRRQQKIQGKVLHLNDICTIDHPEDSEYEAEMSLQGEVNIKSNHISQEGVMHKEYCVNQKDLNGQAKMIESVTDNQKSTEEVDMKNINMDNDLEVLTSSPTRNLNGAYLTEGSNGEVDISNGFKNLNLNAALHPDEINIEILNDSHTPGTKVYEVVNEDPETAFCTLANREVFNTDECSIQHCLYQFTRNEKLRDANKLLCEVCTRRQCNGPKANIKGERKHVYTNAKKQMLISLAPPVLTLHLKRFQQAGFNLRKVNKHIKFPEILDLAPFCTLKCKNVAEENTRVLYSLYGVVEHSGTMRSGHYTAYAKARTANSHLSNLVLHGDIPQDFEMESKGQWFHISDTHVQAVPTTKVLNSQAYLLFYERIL
Procedure, shortened: as §1

Measured: log2 ratio of Biotin-Ahx-Ub-VS probe labelling

O=C(CCl)N1CCOC2(CCC2)CC1
active: UCHL1 -1.35
inactive: OTUD6B -0.0124 | OTUD7B -0.961 | PRPF8 -0.071 | PSMD7 -0.283 | UCHL3 0.146 | UCHL5 -0.0451 | USP10 -0.118 | USP15 -0.447 | USP16 0.117
